From PubChem BioAssay
A number with no mark means an inactive call. Calls of active or inactive are those of the source.

Assay: fission yeast growth modulation, primary screen, strain 972, OD600, 24 h, no modulator (AID 1090);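 also: basal condition with compound alone and no growth modifier present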
Settings: S. pombe 972 growth, higher = more signal, called active from +8 up or from −8 down
Also: test concentration not given here.

| SMILES | z-score |
| --- | --- |
| Cc1ccc(S[C@]2(C(=O)NC3CC3)CC(=O)N(Cc3ccccc3)[C@@H]2c2ccc(CO)cc2I)cc1 | -3.59 |
| CCCC#C[Si](O[C@H](CC)c1cn(Cc2cccc(Cl)c2)nn1)(C(C)C)C(C)C | -9.34 (active) |
| COCC(=C=CC[C@@H](O)c1cccc(OCCO)c1)C[C@@H](O)c1ccccn1 | -0.416 |
| CC(C)C[C@@H]1NC(=O)[C@H](C(C)C)NC(=O)[C@@]23C(=O)N[C@@H](Cc4ccccc4)C2[C@H](C)[C@@]2(C)O[C@H]2C3/C=C/CC/C=C/CNC1=O (some centres not stated) | -0.328 |
| [N-]=[N+]=Nc1ccccc1[C@@H]1OC(c2ccc(OCCCO)cc2)=N[C@]1(Cc1ccccc1)C(=O)N1CCOCC1 | -1.26 |
| COc1ccc([Si](C)(C)[C@H]2[C@H](CCO)O[C@@]3(C(=O)N(Cc4ccc(N(C=O)c5ccccc5)cc4)c4ccccc43)[C@@H]2C)cc1 | 0.302 |
| CC(C)=CCCC(C)=CC(O)C1C=CC2C(=O)N(C)C(=O)C2N1Nc1ccccc1 (configuration not stated) | -1.26 |
| COc1cc(NN2C(C(O)c3ccco3)C=CC3C(=O)N(c4ccccc4)C(=O)C32)cc(OC)c1OC (configuration not stated) | 0.0991 |
| C=CC[C@@]1(C(=O)NCCN2CCOCC2)N=C(c2ccc(OCCCO)cc2)O[C@@H]1c1ccccc1N=[N+]=[N-] | -0.211 |
| COC(=O)[C@@]1(Cc2ccccc2)[C@H]2c3cc(C(=O)N4CCCC4)n(Cc4ccc(S(C)(=O)=O)cc4)c3C[C@H]2CN1C(=O)c1ccccc1 | 0.955 |
| C=CCNC(=O)[C@@H]1[C@H]2C(=O)O[C@H](c3ccccc3)[C@H](c3ccccc3)N2[C@H](c2ccc(O)cc2)[C@@]12C(=O)N(C(=O)OCCOC)c1ccc(C#CCNC(N)=O)cc12 | 0.18 |
| CCOC(=O)C1=CC[C@@H](c2ccccc2)N(S(=O)(=O)c2ccc(C)cc2)[C@H]1c1ccccc1C | 0.903 |
| C=CCNC(=O)[C@@H]1[C@H]2C(=O)O[C@H](c3ccccc3)[C@H](c3ccccc3)N2[C@H](c2ccc(O)cc2)[C@@]12C(=O)Nc1ccc(C#CCNC(N)=O)cc12 | 0.112 |
| O=C(NCCN1CCOCC1)[C@@H]1c2ccccc2C(=O)N(C2CCCCC2)[C@H]1c1ccc(CO)cc1 | -0.556 |
| CCCCCCc1nc(-c2cc(C)c(OC)c(C)c2)cc2c1[Si](C(C)C)(C(C)C)OC2 | -0.114 |
| C=CCNC(=O)[C@H]1[C@@H]2C(=O)O[C@@H](c3ccccc3)[C@@H](c3ccccc3)N2[C@@H](c2ccccc2OCCO)[C@]12C(=O)Nc1ccc(C#CCC(C(=O)OC)C(=O)OC)cc12 | 2 |
| CC(=O)n1cc(C(O)C2C=CC3C(=O)N(c4ccccc4)C(=O)C3N2Nc2ccc([N+](=O)[O-])cc2)c2ccccc21 (configuration not stated) | 0.451 |

Assay: S. cerevisiae growth modulation with rapamycin, primary screen, strain BY4716, OD600, 96 h (AID 1091)
Settings: higher = more signal, called active from +8 up or from −8 down

| SMILES | z-score |
| --- | --- |
| O=C1c2ccccc2[C@](Cc2ccccc2I)(C(=O)NCC(F)(F)F)[C@H](c2ccc(CO)cc2)N1Cc1ccccc1Cl | -1.29 |
| CCCC=C(CCC)[C@@H](NC(=O)c1cccs1)c1ccc(C(F)(F)F)cc1 | -0.851 |
| CCCCN1CC=CC23O[C@@H]4C=CCCOC(=O)C4[C@H]2C(=O)N(CCCCCCO)[C@@H]3C1=O (some centres not stated) | 0.2 |
| CCCCCN1CC=CC23O[C@@H]4C=CCCOC(=O)C4[C@H]2C(=O)N(CCCCCO)[C@@H]3C1=O (some centres not stated) | -0.255 |
| O=C(NC1CC1)[C@@H]1c2ccccc2C(=O)N(Cc2ccccc2Cl)[C@H]1c1ccc(CO)cc1 | -1.66 |
| COCCOC(=O)N1C(=O)[C@@]2(c3cc(C#CCC(C(=O)OC)C(=O)OC)ccc31)[C@H](C(=O)N1CCN(c3ncccn3)CC1)[C@H]1C(=O)O[C@H](c3ccccc3)[C@H](c3ccccc3)N1[C@@H]2c1ccccc1OCCO | 6.3 |
| CCCC[C@H]1OB(O)C[C@H]2C1=C(COC)Cn1c(=O)n(-c3ccccc3)c(=O)n12 | -0.386 |
| Oc1ccc2cc[n+](Cc3sc4ccccc4c3Cl)cc2c1 | 2.3 |
| C=C[C@H](OC)[C@@H](OC(=O)Nc1ccc(OC)cc1)c1ccc(O)c(F)c1 | 1.3 |
| O=C1C2C=CC(C(O)c3cc(C(F)(F)F)cc(C(F)(F)F)c3)N(n3cnnc3)C2C(=O)N1Cc1ccccc1 (configuration not stated) | -0.384 |
| CCC(CC)C(O)C1C=CC2C(=O)NC(=O)C2N1Nc1ccc(Cl)cc1Cl (configuration not stated) | 1.34 |
| COc1cc(C(O)C2C=CC3C(=O)NC(=O)C3N2Nc2ccccn2)cc(OC)c1OC (configuration not stated) | 0.42 |
| CC(C)C(CO)N1C(=O)[C@@H]2C3C(=O)OCCC/C=C\[C@H]3OC23C=CCN(CCN2CCOCC2)C(=O)[C@@H]13 (some centres not stated) | 0.205 |
| C=CCN1C(=O)[C@@]2(CC=C)N=C(c3ccc(OCCCO)cc3)O[C@H]2c2ccccc21 | 0.764 |
| COC(=O)[C@@]1(Cc2ccccc2)N=C(c2ccc(OCCCO)cc2)O[C@H]1c1ccccc1 | 3.21 |
| C=C(COC)/C(=C/C[C@@H](OC(=O)c1ccncc1)c1ccc(CO)o1)c1cc(C(=O)OC)ccc1OC | -0.127 |
| CN(C)CCCC[C@@H]1NC(=O)[C@H]2C[C@@H](C(=O)NCCCCCCN)[C@@H](c3ccc(O)cc3)N2C1=O | -0.447 |
| CO[C@H]1O[C@H](CO)[C@@H](OC(=O)Nc2ccc(Oc3ccccc3)cc2)[C@H](OC(=O)Nc2ccc3c(c2)OCO3)[C@H]1OC(=O)Nc1ccc2c(c1)OCO2 | 2.07 |

| SMILES | z-score |
| --- | --- |
| Cc1ccc(S[C@]2(C(=O)NC3CC3)CC(=O)N(Cc3ccccc3)[C@@H]2c2ccc(CO)cc2I)cc1 | 0.0377 |
| CCCC#C[Si](O[C@H](CC)c1cn(Cc2cccc(Cl)c2)nn1)(C(C)C)C(C)C | -1.52 |
| COCC(=C=CC[C@@H](O)c1cccc(OCCO)c1)C[C@@H](O)c1ccccn1 | -0.648 |
| CC(C)C[C@@H]1NC(=O)[C@H](C(C)C)NC(=O)[C@@]23C(=O)N[C@@H](Cc4ccccc4)C2[C@H](C)[C@@]2(C)O[C@H]2C3/C=C/CC/C=C/CNC1=O (some centres not stated) | -0.522 |
| [N-]=[N+]=Nc1ccccc1[C@@H]1OC(c2ccc(OCCCO)cc2)=N[C@]1(Cc1ccccc1)C(=O)N1CCOCC1 | 1.85 |
| COc1ccc([Si](C)(C)[C@H]2[C@H](CCO)O[C@@]3(C(=O)N(Cc4ccc(N(C=O)c5ccccc5)cc4)c4ccccc43)[C@@H]2C)cc1 | 25.2 (active) |
| CC(C)=CCCC(C)=CC(O)C1C=CC2C(=O)N(C)C(=O)C2N1Nc1ccccc1 (configuration not stated) | 2.76 |
| COc1cc(NN2C(C(O)c3ccco3)C=CC3C(=O)N(c4ccccc4)C(=O)C32)cc(OC)c1OC (configuration not stated) | -0.234 |
| C=CC[C@@]1(C(=O)NCCN2CCOCC2)N=C(c2ccc(OCCCO)cc2)O[C@@H]1c1ccccc1N=[N+]=[N-] | 0.408 |
| COC(=O)[C@@]1(Cc2ccccc2)[C@H]2c3cc(C(=O)N4CCCC4)n(Cc4ccc(S(C)(=O)=O)cc4)c3C[C@H]2CN1C(=O)c1ccccc1 | 0.671 |
| C=CCNC(=O)[C@@H]1[C@H]2C(=O)O[C@H](c3ccccc3)[C@H](c3ccccc3)N2[C@H](c2ccc(O)cc2)[C@@]12C(=O)N(C(=O)OCCOC)c1ccc(C#CCNC(N)=O)cc12 | 0.462 |
| CCOC(=O)C1=CC[C@@H](c2ccccc2)N(S(=O)(=O)c2ccc(C)cc2)[C@H]1c1ccccc1C | -0.3 |
| C=CCNC(=O)[C@@H]1[C@H]2C(=O)O[C@H](c3ccccc3)[C@H](c3ccccc3)N2[C@H](c2ccc(O)cc2)[C@@]12C(=O)Nc1ccc(C#CCNC(N)=O)cc12 | 1.69 |
| O=C(NCCN1CCOCC1)[C@@H]1c2ccccc2C(=O)N(C2CCCCC2)[C@H]1c1ccc(CO)cc1 | 0.0989 |
| CCCCCCc1nc(-c2cc(C)c(OC)c(C)c2)cc2c1[Si](C(C)C)(C(C)C)OC2 | -0.264 |
| C=CCNC(=O)[C@H]1[C@@H]2C(=O)O[C@@H](c3ccccc3)[C@@H](c3ccccc3)N2[C@@H](c2ccccc2OCCO)[C@]12C(=O)Nc1ccc(C#CCC(C(=O)OC)C(=O)OC)cc12 | 5.92 |
| CC(=O)n1cc(C(O)C2C=CC3C(=O)N(c4ccccc4)C(=O)C3N2Nc2ccc([N+](=O)[O-])cc2)c2ccccc21 (configuration not stated) | 2.05 |
